Tb PFK block: qHTS Assay to Find Inhibitors of T. brucei phosphofructokinase | ATP-dependent 6-phosphofructokinase (Trypanosoma brucei brucei), O15648 | T. brucei PFK, ADP-Glo luminescence | 330,000 tested, 0.17% active | Potency, µM (doses to about 57.5 µM), without a hit: top-dose activity, negative = inhibition, most hits filed as inhibitors | AID 485367, 2010;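 further: 0% = uninhibited 1x PFK enzyme wells and -100% = no-enzyme wells; nearly all actives have a fitted effect of over 60% in size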
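In TEA buffer at pH 8.0 with 5 mM MgCl2, enzyme (1.25 nM) converted F6P (0.5 mM) and ATP (0.1 mM) for 45 min at room temperature. ADP product was read by luciferase luminescence.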
VDR inh: Inhibitors of the vitamin D receptor (VDR): qHTS; Vitamin D3 receptor (Homo sapiens), P11473; VDR-SRC2-3 peptide fluorescence polarization, 2 h; Potency, µM, for inactives: max response, negative = inhibition, hits mostly inhibitors; 400,000 tested, 0.93% active; further: on the % scale 0 is the no-effect control and ±100 the full control effect
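Compounds are added to VDR with labelled SRC2-3 coactivator peptide and held 2 h at room temperature. Inhibition of the VDR–peptide interaction is then read as a change in fluorescence polarization.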
BRCA1 expr up: qHTS Assay to Identify Small Molecule Activators of BRCA1 Expression. MCF7-BRCA1-FFLuc reporter, luminescence, 48 h; response scale: scaled: vehicle 0%, 10 µM genistein 100%. Potency, µM (top dose mostly 46.1 µM), for inactives: top-dose activation, usual class: activators. 380,000 tested, 1.1% active; further: nearly all actives have a fitted effect of over 80% in size
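Cells: MCF7-BRCA1-FFLuc, 2000/well. Exposure: 48 h, 37 °C, 5% CO2. Read: luminescence, 15 min post-substrate. Controls: genistein 10 microM (maximal activation), DMSO (neutral).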
PLK1 PBD inh: qHTS for Inhibitors of PLK1-PDB (polo-like kinase 1 - polo-box domain): Primary Screen; Plk1 PBD binding of FITC phosphopeptide, fluorescence polarization; Serine/threonine-protein kinase PLK1 (Homo sapiens), P53350; Potency, µM, without a hit: max response, negative = inhibition, actives largely listed as inhibitors; 360,000 tested, 2.8% active; further: series mostly up to about 57 µM; on the % scale 0 is the no-effect control and ±100 the full control effect; nearly all actives have a fitted effect of over 65% in size
Target sequence (P53350 whole entry, looked up, the tested form may be a part): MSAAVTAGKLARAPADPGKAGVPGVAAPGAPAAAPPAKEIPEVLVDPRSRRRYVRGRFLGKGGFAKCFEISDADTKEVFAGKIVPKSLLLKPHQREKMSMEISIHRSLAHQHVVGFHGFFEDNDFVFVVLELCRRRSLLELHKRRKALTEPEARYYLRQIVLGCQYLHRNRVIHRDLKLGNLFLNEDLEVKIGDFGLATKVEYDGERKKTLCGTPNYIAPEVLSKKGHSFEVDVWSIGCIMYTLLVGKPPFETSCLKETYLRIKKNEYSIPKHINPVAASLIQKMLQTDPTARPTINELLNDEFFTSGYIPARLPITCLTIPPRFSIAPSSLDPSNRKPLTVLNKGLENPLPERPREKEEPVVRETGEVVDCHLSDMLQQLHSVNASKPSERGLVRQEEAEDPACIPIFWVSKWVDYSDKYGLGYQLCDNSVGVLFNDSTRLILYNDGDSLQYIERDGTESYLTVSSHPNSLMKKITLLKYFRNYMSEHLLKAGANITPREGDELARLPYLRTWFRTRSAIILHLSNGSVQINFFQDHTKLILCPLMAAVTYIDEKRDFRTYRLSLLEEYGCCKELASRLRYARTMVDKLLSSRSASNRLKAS
VDR confirm: qHTS for Inhibitors of the vitamin D receptor (VDR): Hit Validation in Primary Screen; 840 tested, 89% active; shares compounds with VDR inh; Potency, µM, most hits filed as inhibitors; AID 602199, 2012; VDR-coactivator inhibition assay, qHTS confirmation
VDR FP: qHTS for Inhibitors of the vitamin D receptor (VDR): Hit Validation using a Fluorescein Assay; AID 602200, 2012; VDR-coactivator binding, fluorescein fluorescence polarization; Potency, µM (titrated, usually from 57.1 µM), without a hit: at the highest dose activity change, negative = inhibition, usual class: inhibitors; 840 tested, 48% active; shares compounds with VDR inh
VDR bla: qHTS for Inhibitors of the vitamin D receptor (VDR): Hit Validation using a Beta-Lactamase Assay. shares compounds with VDR inh. VDR beta-lactamase reporter cells, FRET ratio; cells co-treated with VDR agonist LG190178. Potency, µM (top dose mostly 46.1 µM), inactives show top-dose activity change, negative = inhibition, hits mostly inhibitors. 840 tested, 23% active. AID 602202, 2012; further: on the % scale 0 is the no-effect control and ±100 the full control effect
VDR cytotox: qHTS for Inhibitors of the vitamin D receptor (VDR): Hit Validation using a Cytotoxicity Assay; cytotoxicity counter-screen, cell viability, qHTS; Potency, µM (series often up to 48.3 µM), for inactives: at the top dose activity change, negative = cytotoxicity, usual class: cytotoxic; 840 tested, 18% active; shares compounds with VDR inh;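 further: plate controls were DMSO for no effect and high-concentration cycloheximide for full effect; nearly all actives have a fitted effect of over 75% in size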
The depositor's hits bear a star; ? = inconclusive; / = not tested or not shown; ! = a repeat was not active; [ ] = another dose, or the depositor's remark. Only some compounds are listed: those with a hit (about 3.9% of all), similar ones and a draw of the others. The call rests on the fitted dose curve; in most records, active means well fitted curve in the direction sought with a large enough effect; inconclusive means small, poorly fitted or top-dose-only effect, or another doubt; inactive means no such curve, though single readings can be large; an effect the other way counts as inactive or inconclusive. Potency means the concentration at half of the fitted maximal effect.

SMILES	Tb PFK block	VDR inh	BRCA1 expr up	PLK1 PBD inh	VDR confirm	VDR FP	VDR bla	VDR cytotox
c1ccc(-c2nn3c(Cn4cnc5ccccc54)nnc3s2)cc1	-15%	?	1%	7.5µM*	20*	7.1µM*	-21%	-19%
CCc1ccc(-n2nc3cc(C)c(N)cc3n2)cc1	3%	?	-11%	?	7.1*	13µM*	1%	4%
O=C(/C=C/c1ccc(Br)cc1)c1ccco1	-4%	45µM*	-9%	-18%	24*	?	13%	13%
COC(=O)NC(c1ccc2c(c1)OCO2)C(C(=O)OC)C(=O)OC (centres undefined)	/	1%	/	/	/	/	/	/
Brc1cccc(-c2nnn3c2nc(N2CCCCC2)c2ccccc23)c1	/	-4%	-5%	/	/	/	/	/
COc1cc(-c2nc(Cn3nnc(C(=O)Nc4ccccc4C)c3C)c(C)o2)cc(OC)c1OC	/	-21%	0%	/	/	/	/	/
CCCCc1c(C)c(C#N)c2[nH]c3ccccc3n2c1=O	0%	136%	-65%	-15%	/	/	/	/
CCOC(=O)COc1ccccc1/C=C\[N+](=O)[O-]	?	11µM*	-96%	7.5µM*	3.4*	?	4.6µM*	8.2µM*
COc1cc(CN(C(=O)COc2ccc(Cl)cc2)c2ccccn2)cc(OC)c1OC	/	-1%	-8%	/	/	/	/	/
COc1cccc(CNC(=O)CSC2=Nc3ccccc3C3=NC(C(C)C)C(=O)N23)c1 (centres undefined)	/	8%	/	/	/	/	/	/
CC(C)(C)c1nnc(NS(=O)(=O)c2ccc([N+](=O)[O-])cc2)s1	-2%	?	-12%	24µM*	22*	25µM*	-10%	24%
CC1=NNC(=O)/C1=C\c1cn(-c2ccccc2)nc1-c1ccc(Cl)cc1	0%	13µM*	-94%	5.3µM*	?	11µM*	?	21µM*
COc1ccc(OC)c(/C=C/C(=O)c2ccc(Cl)cc2)c1	-6%[0.46 µM]	45µM*	-36%	-2%	18*	22µM*	?	3%
N#Cc1ccccc1CSc1nnc(-c2ccccc2)o1	/	-8%	?	/	/	/	/	/
C=CCN1C(=O)/C(=N/n2cnnc2)c2ccccc21	0%	40µM*	-19%	-23%	17*	?	23%	-26%
COC(=O)CC1=NN(c2ccc(OC)cc2)C(=O)/C1=C\c1ccc(Cl)cc1	1%	40µM*	-8%	2.4µM*	21*	?	-5%	-10%
COc1cc(C2Oc3ccccc3C=C2[N+](=O)[O-])cc(OC)c1OC (centres undefined)	14%	22µM*	-92%	4.2µM*	17*	?	?	?
C=CCOc1c(Br)cc(/C=C2/C(=O)ON=C2C)cc1OC	-3%	45µM*	0%	4.7µM*	9.5*	?	-10%	11%
COc1ccc(/C=C2/CCc3ccccc3C2=O)cc1OC	-15%	-17%	-30%	-1%	/	/	/	/
CCN(CC)C(=O)/C=C/c1ccccc1	2%	-22%	55%	-10%	/	/	/	/
CCOc1ccc(NC(=O)CC2C(=O)N(c3ccccc3)C(=O)N2CCc2sccc2C)cc1 (centres undefined)	/	-2%	/	/	/	/	/	/

Bioassay records from PubChem BioAssay.
